Inconclusive results are not listed. Where a call stands in place of a potency, no number is given. A number with no mark means an inactive call. Active and inactive are the calls of the source. Calls come from the whole dose curve; as a rule, active = well fitted cell-killing curve with a large enough effect; inconclusive = small, poorly fitted or top-dose-only effect, or effect the other way; inactive = no such curve, though single readings can be large or run the other way.
Legend:
[1] = Viability qHTS for spleen associated tyrosine kinase inhibitor (SYKi) naive MV4-11 cells (AID 1963823); note: nearly all actives have a fitted effect of over 40% in size
Summary of the method: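 qHTS, SYK inhibitor-naive MV4-11; 500 cells/well; 72 hr compound exposure, 37 C; CellTiter-Glo added, 10 min RT; luminescence read.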

[2] = Viability qHTS for spleen associated tyrosine kinase inhibitor (SYKi) drug resistant MV4-11 cells (AID 1963824); note: nearly all actives have a fitted effect of over 35% in size
Summary of the method: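 CellTiter-Glo luminescence, read 10 min after reagent addition, reports viability after a 72 hr compound exposure. Cells are an MV4-11 line made resistant to SYK inhibition, seeded at 500 per well onto compound-containing plates.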
Potency is the fitted concentration of half-maximal effect.

SMILES | Potency [1] | Potency [2] | viability (% of control) [1] | viability, % of control [2]
CN1CCCN(C(=O)c2cccc(-c3ccc(/C=C4\C(=O)Nc5ccc(Cl)cc54)o3)c2)CC1 | 0.184 µM (active) | 0.461 µM (active) | – | –
CC(C)=CCC/C(C)=C/CCC1(C)Oc2c(c(O)cc3c2CN(C(CCC(=O)O)C(=O)O)C3=O)CC1O (stereo unspecified) | inactive | inactive | – | –
Cn1ncnc1COc1nn2c(-c3cc(F)ccc3F)nnc2cc1C(C)(C)C | inactive | inactive | – | –
C[C@H](NC(=O)c1c(N)nn2cccnc12)c1cc2cccc(C#Cc3cnn(C)c3)c2c(=O)n1-c1ccccc1 | 7.23 µM (active) | 7.23 µM (active) | – | –
CC12CC(O)C(O)C=C1c1cc(O)cc(O)c1C(=O)O2 (stereo unspecified) | inactive | inactive | – | –
C=CC(C)(O)CC/C=C(\C)C(=O)OCC1OC(OC2CCC3(C)C(CCC4(C)C3CC=C3C5CC(C)(C)C(O)CC5(C(=O)O)CCC34C)C2(C)C)C(O)C(OC2OC(CO)C(O)C(OC3OC(CO)C(O)C(OC4OC(COC5OC(CO)C(O)C(O)C5O)C(O)C(O)C4O)C3O)C2O)C1O (stereo unspecified) | – | – | 99.5% [at 9.25 µM] | 108% [at 9.25 µM]
CCC(C)C(N)C(=O)NCCN1CCOCC1 (stereo unspecified) | inactive | inactive | – | –
CC(CCC1(O)OC2CC3C4CCC5CC(O[C@@H]6O[C@H](CO)[C@@H](O)[C@H](O)[C@H]6O[C@@H]6OC[C@@H](O)[C@H](O)[C@H]6O)C(O)CC5(C)C4CCC3(C)C2C1C)CO[C@@H]1O[C@H](CO)[C@@H](O)[C@H](O)[C@H]1O (stereo partly specified) | – | – | 83.1% [at 9.25 µM] | 86.8% [at 9.25 µM]
